p47phox inh: p47phox/p22phox peptide binding inhibitors, primary screen, biochemical, uHTS, NADPH oxidase regulatory subunit | inhibition, % at 24.7 µM | Neutrophil cytosol factor 1 (Homo sapiens), P14598 | fluorescence polarization, 2 h | hit rate 0.53% among 220,000;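 further: 0% = p47phox with labelled peptide and 100% = labelled peptide alone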
14-3-3 Bad inh: inhibitors of 14-3-3 zeta/Bad binding, primary screen, biochemical, TR-FRET, bovine 14-3-3 zeta | 14-3-3 protein zeta/delta (Bos taurus), P63103 | TR-FRET 14-3-3zeta/Dy647-pBad peptide displacement, 1 h | inhibition, % at 21.7 µM | hit rate 0.71% among 220,000;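 active means inhibition above about 70%, limit read from the data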;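 further: 0% = full 14-3-3 plus peptide FRET controls and 100% = background without 14-3-3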
Target sequence (P63103 whole entry, looked up): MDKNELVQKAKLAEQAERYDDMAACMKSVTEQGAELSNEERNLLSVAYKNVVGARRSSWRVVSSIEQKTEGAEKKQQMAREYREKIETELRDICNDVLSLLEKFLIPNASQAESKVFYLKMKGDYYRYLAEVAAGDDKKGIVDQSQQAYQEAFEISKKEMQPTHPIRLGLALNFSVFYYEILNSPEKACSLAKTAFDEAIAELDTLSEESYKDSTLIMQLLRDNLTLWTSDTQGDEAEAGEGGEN
SUMO HTRF inh: inhibitors of in vitro SUMOylation cascade, primary screen, biochemical, HTRF, uHTS; hit rate 0.36% among 290,000; inhibition, % at 35 µM; HTRF SUMOylation assay, SAE1/SAE2 + UBC9; AID 2006, 2009; in the data active means inhibition above about 50%, passing the limit was not always enough
Target sequence (P63279 whole entry, looked up): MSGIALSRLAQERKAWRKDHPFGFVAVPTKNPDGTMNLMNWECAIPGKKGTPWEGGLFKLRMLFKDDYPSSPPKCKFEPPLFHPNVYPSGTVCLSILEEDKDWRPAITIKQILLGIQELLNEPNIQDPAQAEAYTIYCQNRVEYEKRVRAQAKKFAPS
eIF4E 4G PPI: eIF4E–eIF4G protein interaction inhibitors, primary screen, biochemical, uHTS, TR-FRET, eIF4GI fragment | Eukaryotic translation initiation factor 4E (Mus musculus) + Eukaryotic translation … | TR-FRET eIF4E-eIF4GI(517-606) binding, 2 h | inhibition, % at 21.7 µM | hit rate 0.37% among 220,000;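 further: 0% = full FRET control wells and 100% = background wells lacking eIF4GI fragment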
An asterisk follows results filed as active; / = not tested or not shown; + = active, no number; [ ] = remark or other dose. Sampled rows, rich in hits. Any-hit rate of the full collection: about 1.3%.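 How the source made its calls, unless noted: active means inhibition above about 30% (limit read from the data); inactive means the rest.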

SMILES	p47phox inh	14-3-3 Bad inh	SUMO HTRF inh	eIF4E 4G PPI
NC(=O)CSc1cn(Cc2ccccc2)c2ccccc12	-12.7	-10.1	16.7	-1.1
O=S(=O)(c1ccccc1)N1CCCC1c1cccs1 (configuration not stated)	-11.8	-4.8	16.2	97.5*
O=C(Nc1cccc(Cl)c1)c1ccc(F)c(S(=O)(=O)N2CCN(c3ccccn3)CC2)c1	-16.3	-5.5	-2.6	4.6
O=C(NCC1COCCO1)c1cc(COc2ccc(F)cc2F)on1 (configuration not stated)	/	/	-3.4	/
CCC(C)Nc1nc(-c2ccc3c(c2)NC(=O)CO3)cs1 (configuration not stated)	-13.2	80.6*	-5.4	10.7
CN(c1ccccc1C(=O)Nc1ccc(S(=O)(=O)N2CCOCC2)cc1)S(=O)(=O)c1ccccc1	-6.7	-0.8	-1.1	1.8
CCN(CCO)c1ccc(-n2c(N)c(C(=O)OC)c3nc4ccccc4nc32)cc1	17.7	87.0*	21.8	9.4
O=C(O)c1cccc(-c2ccc(/C=c3/sc4nc5ccccc5n4c3=O)o2)c1	-106.0	67.6	84.0*	39.3*
CCC1CC(C)(C(=O)Nc2ccc(S(N)(=O)=O)cc2)OC1=O (configuration not stated)	+	13.8	-6.9	2.1
O=C(CCO)c1ccc(O)cc1	-13.9	74.5*	50.0	10.2
C=CCOc1ccccc1CN1CCC(CO)(CCOc2ccccc2)CC1	1.4	-0.7	1.8	-0.1
C/C(=N\NC(=O)c1cccc(N/N=C(\C)c2cc(O)ccc2O)c1)c1cc(O)ccc1O	-50.8	-8.2	-8.7	-7.8
CCOC(=O)C1CCCN(Cc2ccc3c(c2)OCO3)C1 (configuration not stated)	-8.0	75.1*	-10.1	-1.2
Nc1nc(COc2ccccc2C=O)nc(Nc2ccccc2)n1	-2.6	9.1	19.5	96.7*
COc1cc(C)ccc1OCCOCCOc1ccc(C)cc1[N+](=O)[O-]	-2.7	2.2	-8.2	4.5
CN(C)c1ccc(/C=C2/C(=O)N(c3ccc([N+](=O)[O-])cc3)N=C2N2CCOCC2)cc1	-17.5	-2.1	87.2*	-15.5
O=C(CCN1C(=O)[C@@H]2Cc3ccccc3CN2C1=O)N[C@@H](Cc1ccccc1)C(=O)O	/	/	11.7	/
C(=N\Nc1ncnc2sc3c(c12)CCC3)/c1ccncc1	-4.5	-6.7	29.8	-6.2
O=c1[nH]c(Nc2ccccc2)cc2ccccc12	-7.7	-12.8	84.5*	-2.8
S=c1[nH]c2ccc3ccccc3c2[nH]1	-2.0	1.2	4.3	7.4
O=C(Nc1ccc(CN2CCOCC2)cc1)c1ccc(-c2ccc(Cl)cc2Cl)o1	-50.4	-6.8	-14.4	94.5*
Cc1ccc(CNC(=O)c2ccc(-n3cccc3)cc2)cc1	-23.5	31.1	32.3	38.4*
Cc1nc(C)c(C(=O)NCCC(c2ccccc2)c2ccccc2)o1	-9.8	92.3*	-24.7	-0.1
CCOc1cc(C(=O)OC(C)C(=O)Nc2ccc(NC(C)=O)cc2)ccc1OCC(=O)N1CCCCC1 (configuration not stated)	/	/	-3.0	/
O=C(Nc1ccc(Nc2ccncc2)cc1)c1ccc([N+](=O)[O-])cc1	1.7	-7.9	13.5	2.9
SMILES	p47phox inh	14-3-3 Bad inh	SUMO HTRF inh	eIF4E 4G PPI
COCCn1nnnc1C(c1ccc2ncccc2c1)N1CCN(c2ccccc2F)CC1 (configuration not stated)	1.0	76.1*	13.8	2.2
Cc1ccc(C2=NN(C(=O)c3cccs3)C(c3ccccc3O)C2)cc1 (configuration not stated)	-11.6	-6.0	27.2	3.4
CCN(CC)C(=O)C1CCCN(Cc2ccccc2)C1 (configuration not stated)	1.7	79.7*	14.5	-7.8
CC1CC(C)CN(C2CCN(Cc3cccnc3)CC2)C1 (configuration not stated)	-7.8	79.5*	8.5	4.6
CCOC(=O)c1c(-c2ccc(C)o2)csc1NC(=O)CN1CCCCC1	-11.1	-4.3	6.4	3.4
COCCN=c1scc(-c2ccco2)n1/N=C/c1ccc(O)c(O)c1O	-2.2	37.3	80.8	44.7*
COc1ccc2nc(SCC(=O)NCC(F)(F)F)[nH]c2c1	-2.5	-15.7	-6.2	-3.1
COc1cc(/C=N\NC(=O)c2ccc(C)nc2)ccc1OC(=O)c1ccc2c(c1)OCO2	-94.4	73.9*	26.3	6.1
CCOC(=O)Cn1c2ccccc2c2nc3ccccc3nc21	0.1	-5.4	94.0*	-3.0
COc1ccc(-c2csc(NC(=O)c3ccco3)n2)cc1	-24.7	7.9	-22.8	5.1
CN1C(=O)C(CC(=O)Nc2ccc(F)cc2)N(CCCc2ccccc2)C1=S (configuration not stated)	-2.8	14.9	8.7	-7.1
